In PubChem BioAssay AID1259422 (The Scripps Research Institute Molecular Screening Center, 2018) one finds inhibition data, which are given here for 59 compounds.

Several values for one entry are separate records, joined by “and”; a condition that tells them apart may be missing. Equal values may be shown once. Hit rate of the full screen: of about 640,000 compounds, about 9,300 (1.5%) were called active. This is one part of a sample in which actives are shown more often than they occur. Cut-off read from the data, not from the text of the source: active = inhibition above about 32%; inactive = the rest.

The assay is described as follows: TEAD-YAP interaction inhibition, primary screen, TEAD-YAP interaction inhibitor project, luminescence, HEK-TIYL cells (AID 1259422).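 Note: 0% = median of test compound wells and 100% = reference inhibitor wells.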 The note with it: TEAD-Gal4/YAP UAS-luciferase luminescence, at 9.12 µM, hits give high values.
Broadly, the inhibition is the relative decrease from the control value, in per cent. Take `O=C(Cn1c(=O)oc2cc(S(=O)(=O)NC3CCCC3)ccc21)N1CCCCCC1`: the inhibition is -0.34% (inactive).
For the compound `CCn1c(N=Nc2c(O)[nH]c3ccccc23)nc2c1c(=O)n(C)c(=O)n2C`, the inhibition was 6.12% (inactive).
`Cc1ccc(-c2c(NCCCc3ccccc3)c(=O)c2=O)cc1`: the inhibition is -2.15% (inactive).
Next, `Cc1cc(N2CCCC2)nc(Nc2ccc(NC(=O)c3c(F)cccc3Cl)cc2)n1`: 42% (active); `CCOC(=O)c1cc(-c2nnc(-c3ccccc3)o2)c(C)nc1C`: -1.76% (inactive).
As for `O=C(NCCc1ccccc1)C1CCC(Cn2c(SCc3ccc(Cl)cc3)nc3ccccc3c2=O)CC1` (centres undefined), the inhibition is 6.47% (inactive).
Under `CCOc1ccc(C2C(C#N)=C(N)N(c3cccc([N+](=O)[O-])c3)C3=C2C(=O)CC(C)(C)C3)cc1` (centres undefined) stands -5.19% (inactive); under `O=C(NCc1ccc(Cl)cc1)N1CCN(Cc2nc(-c3ccco3)cs2)CC1`, 41.8% (active).
Under `COc1ccc(C(C)=O)c(OC(=O)Cc2cc(OC)c(OC)c(OC)c2)c1` stands 12.9% (inactive); under `Oc1ccccc1-c1nc2cnccn2c1NCc1ccccc1`, -6.9% (inactive); under `CCc1ccccc1Nc1cc(C)nc2ncnn12`, -7.4% (inactive).
In the case of `COc1ccc(CCNc2nc(-c3c(C)noc3C)nc3c2ncn3-c2ccsc2)cc1`, the inhibition is -2.43% (inactive).
Next, `Cc1cnc(Nc2ccc(N3CCOCC3)cc2)nc1Nc1ccccc1-c1ncn[nH]1`: 68.8% (active); `C=CCn1c(SCC(=O)c2ccc(OC)c(C)c2)nnc1-c1ccncc1`: 4.75% (inactive).
Under `CCOc1ccc(NCCC(=O)c2ccc3c(c2)OCO3)cc1` stands 6.84% (inactive); under `CCCOc1ccc(/C(O)=C2/C(=O)C(=O)N(CCN(C)C)C2c2ccc(Cl)cc2)cc1C` (centres undefined), 4.59% (inactive); under `OCCNC1CCCc2c1[nH]c1ccc(-c3ccccc3)cc21` (centres undefined), -12.6% (inactive).
For `Cc1cc(C(=O)N(Cc2ccccc2)C(C)C2CC2)c(Cl)cc1Cl` (centres undefined), the inhibition was -10.9% (inactive).
Under `Cc1cc(NCc2ccccc2)nc(-n2nc(C)cc2C)n1` stands 65.4% (active).
Consider `Cc1cccc(N2CCN(C(=O)c3ccc4c(c3)C(=O)N(CCC3=CCCCC3)C4=O)CC2C)c1` (centres undefined), for which the inhibition was -3.98% (inactive).
Next, `CCC(C)N1C(=O)C2C(C(=O)Nc3ccc(F)c(Cl)c3)C3C=CC2(O3)C1C(=O)NC1CCCC(C)C1C` (centres undefined): -20.7% (inactive).
Consider `CCOC(=O)N1CCN(C(=O)c2cc3cc4ccc(OC)cc4nc3o2)CC1`, for which the inhibition was -1.56% (inactive).
In the case of `CC(=O)Oc1ccc(C(=O)N(C(=O)c2ccc(OC(C)=O)cc2)c2cc(C)ccn2)cc1`, the inhibition was 47.4% (active).
Under `COc1cccc(C(=O)/C=C\Nc2ccc(S(=O)(=O)Nc3nc(C)cc(C)n3)cc2)c1` stands -30.1% (inactive) and -6.6% (inactive).
`CC1CCN(S(=O)(=O)c2cc(C(=O)Oc3cccc(NC(=O)c4ccccc4)c3)c(Cl)cc2Cl)CC1`: the inhibition was -2.37% (inactive).
Next, `O=C1c2ccccc2C(=O)N1CCC(=O)N1c2ccccc2Sc2ccccc21`: -5.51% (inactive); `CC(C)[C@@H](Cn1nnc2ccccc21)NC(=O)c1ccc(N2CCCCS2(=O)=O)cc1`: -3.11% (inactive); `O=C(NCc1ccc2c(c1)OCO2)c1cccnc1SCc1cccc(Br)c1`: 10.6% (inactive).
As to `Cc1ccc(C(=O)C[n+]2cc(-c3ccccc3)n3c2CCCCC3)cc1`, the inhibition is 38.8% (active).
Under `O=C(NNS(=O)(=O)c1cccc(Cl)c1Cl)C12CC3CC(CC(C3)C1)C2` stands -2.41% (inactive); under `Cn1cc(S(=O)(=O)N2CCCC2)cc1C(=O)N1CCC(Cc2ccccc2)CC1`, -7.23% (inactive).
Regarding `CCOc1ccc(C(=O)Nc2sc3c(c2C(N)=O)CC(C)CC3)cc1` (centres undefined), the inhibition was 2.83% (inactive).
Next, `CCCOc1ccc(Cc2c(Cl)nc(SC)nc2NC)cc1`: 35.1% (active).
On to `Nc1c(Cl)cc(N2C(=O)c3cccc([N+](=O)[O-])c3C2=O)cc1Br`, for which the inhibition is -3.28% (inactive).
Next, `Cc1nc2c(c(=O)[nH]1)CN(Cc1cccn1C)CC2`: -16.9% (inactive); `Cc1ccc(OCC(=O)Nc2nc(-c3ccccc3)cs2)c(Br)c1`: 5.91% (inactive); `Cc1cc(C(=O)N2CCN(c3cccc(Cl)c3)CC2)ccc1[N+](=O)[O-]`: 3.11% (inactive).
As for `O=C(CNc1cccc(Br)c1)Nc1ccccc1C(=O)Nc1ccccc1`, the inhibition was 2.84% (inactive).
Regarding `C/C(=C\C(=O)ONC(=O)c1ccccc1)NCc1ccccc1`, the inhibition was -18.2% (inactive).
For the compound `COc1cccc(/C=N/NC(=O)c2ccccc2I)c1O`, the inhibition was 13.4% (inactive).
Next, `CC(=O)Nc1ccc(NC(=O)CCCc2nc(-c3ccc(C(C)(C)C)cc3)no2)cc1`: 68.3% (active); `Cc1cc(Cl)ccc1NC(=O)COc1ccc([N+](=O)[O-])cc1`: -9.13% (inactive); `COC(=O)CSc1nnc2c3ccccc3n(CCc3ccccc3)c2n1`: -5.74% (inactive).
Under `Cc1ccc(C(=O)N/N=C\c2ccc(-c3cccc(C(=O)O)c3)o2)cn1` stands -9% (inactive).
Turning to `O=C1NC2(CCN(C(=O)CCn3ncc4ccccc43)CC2)Nc2ccccc21`, the inhibition is -11.1% (inactive).
Take `c1ccc(Cn2nnc3c(N4CCCCC4)ncnc32)cc1`: the inhibition was -2.04% (inactive).
For the compound `O=C(Nc1cccc(Br)c1)c1ccccc1[N+](=O)[O-]`, the inhibition is -3.71% (inactive).
Under `Cc1csc(NC(=O)CSc2nnc(-c3cccnc3)o2)n1` stands -34.8% (inactive); under `O=C(NNc1nc(-c2cc3ccccc3oc2=O)cs1)c1ccccc1`, -15% (inactive); under `O=C1CCC(=O)N1c1ccc(-c2nc3scc(-c4cccs4)c3c(=O)o2)cc1`, -7.68% (inactive).
Under `O=C(Nc1nc(-c2ccc(F)cc2)cs1)c1cc([N+](=O)[O-])ccc1Cl` stands 42% (active); under `COc1cc(NC(=O)c2ccccc2)c(C(=O)O)cc1OC`, 7.96% (inactive).
Under `OC(CN1CCN(c2ccccc2F)CC1)Cn1nnnc1-c1ccccc1` (centres undefined) stands 2.32% (inactive); under `O=C(NCCc1ccccc1)c1ccc(C(=O)c2ccccc2)o1`, -31.4% (inactive).
For `COc1cc(C2C(C(=O)OC3CCCCC3)=C(C)NC3=C2C(=O)CC(c2ccccc2)C3)cc(Cl)c1O` (centres undefined), the inhibition is -1.53% (inactive).
In the case of `CN(C)c1ccc(NC(=O)CSc2nc3cc4c(cc3cc2C#N)OCCO4)cc1`, the inhibition was 66.1% (active).
Under `CCCCc1ccc(-c2nc(C=Nc3cc([N+](=O)[O-])ccc3C)c(O)o2)cc1` stands -9.75% (inactive).
Next, `Cc1cc(N2CCOCC2)nc(SCC(=O)N2CCCC2)n1`: 5.97% (inactive); `Cc1ccc2oc(-c3ccc(C)c(N)c3)nc2c1`: 53.6% (active).
